According to PubChem BioAssay (NCATS):
Records with an inconclusive call do not appear. Where a call stands in place of a potency, no number is given. The source made the active and inactive calls. Calls come from the whole dose curve; as a rule, active = well fitted inhibition curve with a large enough effect; inconclusive = small, poorly fitted or top-dose-only effect; inactive = flat fitted curve, though single readings scatter.

Legend:
Assay in all cases: qHTS profiling for inhibitors of Plasmodium falciparum proliferation (AID 504749); note: nearly all actives have a fitted effect of over 60% in size
Conditions in all cases: P. falciparum in erythrocytes, SYBR Green DNA, 72 h; series mostly up to 28.7 µM
3D7 = system: 3D7
How it was run: (§1)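 Each compound contacts P. falciparum-infected red blood cells for 72 h at 37 C; lysis buffer (Tris, EDTA, saponin, Triton X, SYBR Green I) is added and fluorescence measured next morning; values normalized to controls.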

7G8 = system: 7G8
How it was run: as §1

ATS95 = system: ATS95
How it was run: as §1

C2A = system: C2A
How it was run: as §1

CP191 = system: CP191
How it was run: as §1

CP247 = system: CP247
How it was run: as §1

CP250 = system: CP250
How it was run: as §1

CP256 = system: CP256
How it was run: as §1

CP260 = system: CP260
How it was run: as §1

CP266 = system: CP266
How it was run: as §1

CP297 = system: CP297
How it was run: as §1

CP335 = system: CP335
How it was run: as §1

DIV17 = system: DIV17
How it was run: as §1

GB4 = system: GB4
How it was run: as §1

P93_24 = system: P93_24
How it was run: as §1

P94_40 = system: P94_40
How it was run: as §1

PAD = system: PAD
How it was run: as §1

PC26 = system: PC26
How it was run: as §1

TAB113 = system: TAB113
How it was run: as §1

TAB165 = system: TAB165
How it was run: as §1
Potency is the fitted concentration of half-maximal effect.

Structure (SMILES)	Potency (3D7)	Potency (7G8)	Potency (ATS95)	Potency (C2A)	Potency (CP191)	Potency (CP247)	Potency (CP250)	Potency (CP256)	Potency (CP260)	Potency (CP266)	Potency (CP297)	Potency (CP335)	Potency (DIV17)	Potency (GB4)	Potency (P93_24)	Potency (P94_40)	Potency (PAD)	Potency (PC26)	Potency (TAB113)	Potency (TAB165)
CCCCCCCCCCCCCCCC(=O)OCC(COP(=O)(O)OCC[N+](C)(C)C)OC(=O)CCCCCCCCCCCCCCC (stereo unspecified)	inactive	inactive	inactive	inactive	inactive	inactive	inactive	inactive	inactive	inactive	inactive	inactive	inactive	inactive	inactive	inactive	inactive	inactive	inactive	inactive
NC(=O)C1CC2(NC(=O)NC2=O)c2cc(F)ccc2O1 (stereo unspecified)	inactive	inactive	inactive	inactive	inactive	inactive	inactive	inactive	inactive	inactive	inactive	inactive	inactive	inactive	inactive	inactive	inactive	inactive	inactive	inactive
C=C(NCc1ccccc1)c1ccccc1O	inactive	inactive	inactive	inactive	inactive	inactive	inactive	inactive	inactive	inactive	inactive	inactive	inactive	inactive	inactive	inactive	inactive	inactive	inactive	inactive
Nc1nc(F)nc2c1ncn2[C@@H]1O[C@H](CO)[C@@H](O)[C@H]1O	inactive	inactive	inactive	inactive	inactive	inactive	inactive	inactive	inactive	inactive	inactive	inactive	inactive	inactive	inactive	inactive	inactive	inactive	inactive	inactive
COC1CC2CCC(C)[C@](O)(O2)C(=O)C(=O)N2CCCCC2C(=O)OC(C(C)CC2CCC(O)C(OC)C2)CC(=O)C(C)/C=C(/C)C(O)C(OC)C(=O)C(C)CC(C)C=CC=C/C=C\1C (stereo partly specified)	2 µM (active)	1 µM (active)	3.55 µM (active)	4.47 µM (active)	2.51 µM (active)	3.16 µM (active)	3.16 µM (active)	3.16 µM (active)	2.51 µM (active)	6.75 µM (active)	4.26 µM (active)	–	1.69 µM (active)	1.69 µM (active)	1.41 µM (active)	1.41 µM (active)	1.26 µM (active)	3.79 µM (active)	1.41 µM (active)	1.12 µM (active)
O=C(O)C(O)c1ccccc1 (stereo unspecified)	inactive	inactive	inactive	inactive	inactive	inactive	inactive	–	inactive	inactive	inactive	inactive	inactive	inactive	inactive	inactive	inactive	inactive	inactive	inactive
C/C1=C2/[N-]C(C(CC(N)=O)[C@@]2(C)CCC(=O)NCC(C)OP(=O)([O-])O[C@H]2[C@@H](O)[C@@H](n3cnc4cc(C)c(C)cc43)O[C@@H]2CO)[C@]2(C)N=C(/C(C)=C3N=C(/C=C4N=C1C(CCC(N)=O)C\4(C)C)[C@@H](CCC(N)=O)[C@]\3(C)CC(N)=O)[C@@H](CCC(N)=O)[C@]2(C)CC(N)=O.CC(=O)O.[Co] (stereo partly specified)	inactive	inactive	inactive	inactive	inactive	inactive	inactive	inactive	inactive	inactive	inactive	inactive	inactive	inactive	inactive	inactive	inactive	inactive	inactive	inactive
NCCCCC(N)C(=O)O (stereo unspecified)	inactive	inactive	inactive	inactive	inactive	inactive	inactive	inactive	inactive	inactive	–	inactive	inactive	inactive	inactive	inactive	inactive	–	inactive	inactive
CC(=O)N1CC(O)CC1C(=O)O (stereo unspecified)	inactive	inactive	inactive	inactive	inactive	inactive	inactive	inactive	–	inactive	inactive	inactive	inactive	inactive	inactive	inactive	inactive	inactive	–	inactive
C/C(=C(/CCO)SS/C(CCO)=C(\C)N(C=O)Cc1cnc(C)nc1N)N(C=O)Cc1cnc(C)nc1N	inactive	inactive	inactive	inactive	inactive	–	inactive	inactive	–	inactive	inactive	inactive	inactive	inactive	inactive	inactive	inactive	inactive	inactive	inactive
CC[C@H](C)[C@H]1O[C@]2(CC[C@@H]1C)C[C@@H]1C[C@@H](C/C=C(\C)[C@H](O[C@@H]3C[C@H](OC)[C@H](O[C@@H]4C[C@H](OC)[C@@H](O)[C@H](C)O4)[C@H](C)O3)[C@@H](C)/C=C/C=C3\CO[C@@H]4[C@H](O)C(C)=C[C@@H](C(=O)O1)[C@]34O)O2	1.41 µM (active)	2 µM (active)	1.12 µM (active)	1.41 µM (active)	0.794 µM (active)	1 µM (active)	0.891 µM (active)	0.708 µM (active)	2.24 µM (active)	–	1.51 µM (active)	1.35 µM (active)	2.13 µM (active)	1.51 µM (active)	1.26 µM (active)	1.12 µM (active)	1.41 µM (active)	1.2 µM (active)	0.891 µM (active)	0.794 µM (active)
